Nrf2 activator = qHTS of Nrf2 Activators. Potency, µM (titrated, usually from 46.1 µM), most hits filed as activators. 0.31% of 410,000 active. AREc32 ARE-luciferase reporter (MCF7-derived line), luminescence, 24 h. AID 624171, 2012; note: nearly all actives have a fitted effect of over 65% in size
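For detection, Steady-Glo was added and plates sat 30 min at RT; before that, AREc32_Fluc cells grown overnight in OPTI-MEM/5% FBS had been treated with 23 nL compound for 24 hr at 37 deg C.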
Nrf2 inh = Nrf2 qHTS screen for inhibitors; A549 ARE-Fluc reporter, luciferase luminescence, 18-24 h; Potency, µM (highest dose often 46 µM), most hits filed as inhibitors; 2.1% of 360,000 active; AID 504444, 2011; note: nearly all actives have a fitted effect of over 60% in size
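Two sequential reads on A549 ARE_Fluc cells exposed to compound for 18-24 h: a CellTiter-Fluor fluorescence read for viability, then a luciferase luminescence read for Nrf2/ARE activity.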
miR-21 reporter = qHTS Assay for Modulators of miRNAs and/orActivators of miR-21; HeLa miR-21 FLuc reporter, luciferase, 48 h; 340,000 tested, under 10 active; Potency, µM (doses to about 38.3 µM), usual class: activators;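 note: miR-21 action dims this reporter so a rising signal means less miR-21 action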
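HeLa miR-21-FLuc reporter line, endogenous miR-21; 2000 cells/well in DMEM/10% FBS; compound titration up to ~40uM final, 48 h, 37 degree Celsius; luciferase detection reagent, 15 min lysis, CCD luminescence.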
A549 viability = Nrf2 qHTS screen for inhibitors: counterscreen for cytotoxicity; Potency, µM (doses to about 46 µM), most hits filed as inhibitors; AID 504648, 2011; 0.16% of 390,000 active; A549 ARE-Fluc cells, CellTiter-Fluor viability, 18-24 h
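A549 ARE-Fluc cells in 5% FBS OPTI-MEM, 5000 cells/well, rested 2 h then exposed to compounds in concentration-response for 18-24 h at 37 °C. Viability by CellTiter-Fluor fluorescence (Ex 405/Em 525) after 30 min; luciferase luminescence (BugLite, 15 min, RT) read afterwards.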
ClpP mod = qHTS Assay for Activators of ClpP; Potency, µM (highest dose often 57.5 µM); AID 651965, 2013; 1.9% of 340,000 active; purified B. subtilis ClpP, FRET peptide cleavage, 20 min; ATP-dependent Clp protease proteolytic subunit (Bacillus subtilis (strain 168)), P80244; active = well fitted falling curve with a large enough effect; inconclusive = small, poorly fitted or top-dose-only effect; inactive = no such curve, though single readings can be large or run the other way; note: the source files actives as falling curves though it sought activators and does not explain the sign; nearly all actives have a fitted effect of over 65% in size
Target sequence (P80244 whole entry, looked up): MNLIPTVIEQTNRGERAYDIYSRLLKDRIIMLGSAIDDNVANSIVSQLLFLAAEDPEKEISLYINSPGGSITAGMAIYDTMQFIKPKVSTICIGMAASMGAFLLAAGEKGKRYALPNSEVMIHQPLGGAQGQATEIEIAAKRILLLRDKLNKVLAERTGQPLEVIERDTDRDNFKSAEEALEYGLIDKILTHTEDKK
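Buffer: 100 mM Tris/HCl pH8, 100 mM KCl, 0.05% low protease BSA, 2.5% glycerol, 0.01% Tween-20. ClpP 10 microg/mL final; 20 min RT; delta FRET normalized to ADEP and DMSO controls.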
p53 reactivation = qHTS assay for re-activators of p53 using a Luc reporter | H1299 p53-A138V BP100-luciferase reporter, luminescence, 24 h | Potency, µM (highest dose often 92.2 µM), most hits filed as activators | 0.063% of 320,000 active; note: nearly all actives have a fitted effect of over 45% in size
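p53-null H1299 cells stably carrying temperature-sensitive p53-A138V and a BP100-luciferase reporter were pinned with compounds (4-point, 1:5 series) and held 24 hrs at 37 deg C. Luminescence was read 10 min after detection reagent.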
Large screens that a line does not name were inactive. Shown are actives, neighbours in structure and some others; about 3.7% of the full set was active somewhere. Unless noted, calls come from the whole dose curve; as a rule, active = well fitted curve in the direction sought with a large enough effect; inconclusive = small, poorly fitted or top-dose-only effect, or another doubt; inactive = no such curve, though single readings can be large; an effect the other way counts as inactive or inconclusive.

COc1cccc(-c2noc(COc3ccccc3Cl)n2)c1	Nrf2 inh inconclusive (no result: p53 reactivation)
CC1=C(C(=O)OC2CCCCC2)C(c2ccc(C)o2)C2=C(CCCC2=O)N1 (stereo not given)	Nrf2 inh inconclusive, ClpP mod inconclusive
CCS(=O)(=O)NCCc1cc2ccc(C)cc2[nH]c1=O	ClpP mod 28.2µM (no result: Nrf2 inh)
S=C(NCC1CCCO1)N1CCN(c2nc(-c3ccccc3)cs2)CC1 (stereo not given)	Nrf2 inh 13µM
CCCN(CCC)Cc1c(C(=O)N/N=C/c2cccs2)nnn1-c1nonc1N	none (no result: ClpP mod)
CCOc1ccccc1C(=O)NC1CCN(CC(=O)Nc2cc(OC)ccc2OC)CC1	Nrf2 inh 23µM
O=C(C[C@@H]1CC[C@H](NC(=O)Nc2ccc(F)cc2)[C@@H](CO)O1)NCc1cccc(F)c1	none (no result: Nrf2 activator, Nrf2 inh, miR-21 reporter, A549 viability, p53 reactivation)
O=C(NCc1ccccc1Br)c1cccs1	none (no result: Nrf2 inh, miR-21 reporter, A549 viability, p53 reactivation)
Cc1cccc(CN2C(=O)c3ccccc3S(=O)(=O)c3ccc(C(=O)OCC4CCCO4)cc32)c1 (stereo not given)	none (no result: p53 reactivation)
CCCCC(=O)Nc1cc(OC)c(NC(=S)Nc2ccc(OC)cc2)cc1OC	none (no result: miR-21 reporter, p53 reactivation)
CCCCCCc1nc2ccccc2c(=O)n1NC(=O)c1c(O)c2c(n(CC(C)C)c1=O)CCCC2	Nrf2 inh 21µM, A549 viability inconclusive, ClpP mod inconclusive
CC(=O)Nc1cc2c3ccccc3ccc2c2ccccc12	ClpP mod 32µM (no result: miR-21 reporter, p53 reactivation)
Cn1c(=O)c2c(nc(SCC(=O)c3cccs3)n2Cc2ccc(F)cc2)n(C)c1=O	Nrf2 inh inconclusive
Cc1ccccc1-c1nc(CNC(=O)Nc2ccccc2)c(C)o1	none (no result: Nrf2 inh, p53 reactivation)
Cc1cc(=O)n2c(C(=O)Nc3ccc(Br)cc3)c(C(=O)Nc3ccccc3)sc2n1	none (no result: p53 reactivation)
CCSc1nc2n(n1)C(c1ccc(CC)cc1)C(C(=O)Nc1ccccc1OC)=C(C)N2 (stereo not given)	none (no result: Nrf2 inh, p53 reactivation)
COc1cccc(CNC(=O)[C@@H]2CCCN2C(=O)[C@H]2CCCCN2C(=O)c2cccc3ccccc23)c1	none (no result: Nrf2 inh, miR-21 reporter, A549 viability, p53 reactivation)
COc1ccccc1NC(=O)CSC1=Nc2ccccc2C2=NC(CC(=O)NCc3ccccc3)C(=O)N12 (stereo not given)	none (no result: Nrf2 inh, p53 reactivation)
Cc1ccc(CNC(=O)c2oc3c(c2C)-c2nn(Cc4ccc(Cl)cc4)cc2CC3)cc1	none (no result: p53 reactivation)
CCc1ccc(NC(=O)CN(c2ccc(C)cc2)S(=O)(=O)c2c(C)nn(C)c2C)cc1	none (no result: p53 reactivation)
Cc1c(C(=O)OCc2nc3scc(-c4ccccc4)c3c(=O)[nH]2)cccc1[N+](=O)[O-]	Nrf2 inh 21µM
O=C(COc1ccc2ccccc2c1)Nc1ccc(Cc2ccncc2)cc1	Nrf2 inh 15µM
Cc1cc(N(C)C)c(C)cc1/C=C/c1ccnc2ccccc12	none (no result: Nrf2 activator, Nrf2 inh, miR-21 reporter, A549 viability, p53 reactivation)
O=C(N/N=C/C(Cl)=C\c1ccccc1)c1cccs1	Nrf2 activator 11.2µM, Nrf2 inh inconclusive, p53 reactivation inconclusive (no result: ClpP mod)
Cc1ccccc1OCC(=O)Nc1ccc(C)c(S(=O)(=O)N2CCCCCC2)c1	Nrf2 inh 23µM (no result: miR-21 reporter)
Cc1cccc(-n2ncc3c(NCCCN4CCCC4=O)ncnc32)c1	ClpP mod 28µM
CCCc1cc(=O)[nH]c(SCc2nc(-c3ccc(OC)cc3)no2)n1	none (no result: Nrf2 inh, p53 reactivation)
OC(COc1ccc(Cl)cc1)CN1C2=NCCCN2c2ccccc21 (stereo not given)	ClpP mod 22µM (no result: Nrf2 inh)
O=C(CC1SC(N2CCCCC2)=NC1=O)Nc1cccc(C(F)(F)F)c1 (stereo not given)	Nrf2 inh 21µM
COc1ccc(C(=O)NC(=S)N(Cc2ccccc2)Cc2ccccc2)cc1	Nrf2 inh 18µM
COc1cc(NC(=O)CCN2CCN(CCO)CC2)cc(OC)c1	none
C[C@@H]1CCCCO[C@@H](CN(C)C(=O)CCCN(C)C)[C@@H](C)CN([C@H](C)CO)C(=O)c2cc(NC(=O)CCC(F)(F)F)ccc2O1	none (no result: Nrf2 inh, miR-21 reporter, A549 viability, p53 reactivation)
COc1cccc(-c2csc(N3CCN(C(=S)Nc4ccc(Cl)cc4)CC3)n2)c1	Nrf2 inh 21µM
COc1ccc(-c2ccc(-c3noc(C)n3)c(OC)n2)cc1	ClpP mod 14.1µM (no result: Nrf2 inh)
CCc1ccc(NC(=O)CSC2=Nc3ccccc3C3=NC(CC(=O)NCc4ccccc4)C(=O)N23)cc1 (stereo not given)	none (no result: Nrf2 inh, p53 reactivation)
CN(CC(=O)Nc1ccc(Cl)c(C(F)(F)F)c1)C(=O)C1CCN(C(=O)c2ccc(Cl)cc2)CC1	Nrf2 inh 23µM, A549 viability inconclusive (no result: miR-21 reporter, p53 reactivation)
CCN(CC)CCCNC(=O)c1oc2c(c1C)-c1nn(Cc3ccc(Cl)cc3)cc1CC2	ClpP mod 16µM (no result: p53 reactivation)
Cn1nnnc1Sc1ncnc2scc(-c3ccc(C(=O)OC(C)(C)C)cc3)c12	none (no result: Nrf2 activator, miR-21 reporter, ClpP mod, p53 reactivation)

Screening results from PubChem BioAssay.
